Some test systems named below: HCT-15 colon; HT29 colon; SNB-75 CNS; SNB-19 CNS; U251 CNS; PC-3 prostate; SK-MEL-5 melanoma; UACC-62 melanoma; LOX IMVI melanoma; SK-MEL-2 melanoma; EKVX NSCLC; SN12C renal; UO-31 renal; TK-10 renal; ACHN renal; CAKI-1 renal; A498 renal; MOLT-4 leukemia; CCRF-CEM leukemia; SK-MEL-28 melanoma.
Holding throughout (test): NCI-60 one-dose screen, 48 h (100 = growth as untreated, 0 = no growth, -100 = all killed)
Conditions in all cases: 10 µM unless noted

This is part of a sample that, as a whole, favours compounds with a hit. Of some 83,000 tested, about 20% had one in any assay.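 96-well plates, one dose, 48 hours. Percent growth reported; active if below 10.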 A number with no mark means an inactive call. Calls of active or inactive are those of the source.

Regarding `O=C(CN1C(=O)S/C(=C\C(Cl)=C\c2ccccc2)C1=O)NC1CCS(=O)(=O)C1` (stereo not drawn), the growth in the test on HCT-15 colon is 15.7%; in the test with HT29 colon, 53.5%; with SNB-75 CNS, 57.8%; in the test on SNB-19 CNS, 86.8%; in the test on U251 CNS, 81.6%; in the test with PC-3 prostate, 80.9%. Besides, the growth with SK-MEL-5 melanoma is 84.5%; in the test with UACC-62 melanoma, 72.1%; in the test with LOX IMVI melanoma, 14.2%; in the test on SK-MEL-2 melanoma, 85%; in the test on EKVX NSCLC it was 82.4%; in the test with SN12C renal, 79.7%. Besides, the growth with UO-31 renal was 65.6%; with TK-10 renal, 64%; in the test on ACHN renal, 46.8%; in the test on CAKI-1 renal, 78.1%; in the test with A498 renal it was 99.7%; with MOLT-4 leukemia, 40.7%.
In the case of `CCOC(=O)CNC1=C(Cl)C(=O)N(Cc2ccc(Cl)cc2)C1=O`, the growth was 110% in the test on HCT-15 colon; 105% in the test with HT29 colon; 97.9% in the test with SNB-75 CNS; 98.6% with SNB-19 CNS; 100% in the test with U251 CNS; 97.7% in the test with PC-3 prostate. The growth with SK-MEL-5 melanoma was 102%; in the test on UACC-62 melanoma, 104%; in the test with LOX IMVI melanoma, 95.9%; in the test with SK-MEL-2 melanoma, 101%; in the test on EKVX NSCLC, 100%; in the test on SN12C renal it was 99.1%. Moreover, the growth was 66.6% in the test with UO-31 renal; 102% in the test with TK-10 renal; 101% in the test on ACHN renal; 95.4% with CAKI-1 renal; 90.3% in the test with A498 renal; 102% in the test on CCRF-CEM leukemia. Besides, the growth in the test on MOLT-4 leukemia is 98.2%.
Take `CC(C)(C)OC(=O)CN1CCc2c(sc3ncnc(N4CCN(c5ccc(F)cc5)CC4)c23)C1`: the growth in the test with HCT-15 colon was 96.6%; in the test on HT29 colon it was 98.7%; with SNB-75 CNS, 82.6%; in the test on SNB-19 CNS, 88%; in the test with U251 CNS, 85.5%; in the test on PC-3 prostate, 69.2%. The growth in the test on SK-MEL-5 melanoma was 92%; in the test on UACC-62 melanoma it was 68.4%; in the test on LOX IMVI melanoma it was 96.7%; in the test with SK-MEL-2 melanoma, 92.1%; in the test with EKVX NSCLC, 95.5%; in the test with UO-31 renal, 51.7%. Besides, the growth is 100% in the test on TK-10 renal; 85.7% with ACHN renal; 80.6% in the test on CAKI-1 renal; 68.7% in the test with A498 renal; 59.2% with CCRF-CEM leukemia; 53.4% in the test with MOLT-4 leukemia.
Take `COCCn1cc(-c2nc(-c3cc4cccnc4n3C)cs2)c2ccccc21`: the growth was 21.5% in the test with HCT-15 colon; 12.9% in the test with HT29 colon; 61.3% in the test with SNB-75 CNS; 63.5% in the test on SNB-19 CNS; 33.3% with U251 CNS; 27.5% in the test on PC-3 prostate. Moreover, the growth in the test on SK-MEL-5 melanoma was 2.5% (active); in the test with UACC-62 melanoma, 46.2%; in the test on LOX IMVI melanoma, 38.7%; in the test on SK-MEL-2 melanoma it was 18.7%; in the test with EKVX NSCLC, 19.8%; in the test with SN12C renal, 59.1%. Also, the growth was 52.1% in the test with UO-31 renal; 44.2% with TK-10 renal; 54.9% in the test with ACHN renal; 60.7% in the test on CAKI-1 renal; 33.2% with A498 renal; 46.2% in the test with CCRF-CEM leukemia. Moreover, in the test on MOLT-4 leukemia, the growth was 26.6%.
As to `Cc1ccc2c(/C=C/C(=O)c3cc(CN4CCOCC4)c(O)c4nc(C)ccc34)cc(CN3CCOCC3)c(O)c2n1`, the growth was 0.566% (active) in the test with HCT-15 colon; -6.31% (active) in the test on HT29 colon; 23.3% in the test with SNB-75 CNS; 36.4% in the test with SNB-19 CNS; -24% (active) with U251 CNS; 19.9% in the test on PC-3 prostate. Further, the growth with SK-MEL-5 melanoma is 4.68% (active); in the test with UACC-62 melanoma, -0.641% (active); with LOX IMVI melanoma, -66.8% (active); with SK-MEL-2 melanoma it was -2.61% (active); with EKVX NSCLC it was 31.5%; in the test with UO-31 renal it was -16.8% (active). The growth in the test with TK-10 renal is 17.8%; with ACHN renal it was -26.3% (active); in the test on CAKI-1 renal it was 12.9%; in the test with A498 renal it was -16.5% (active); in the test on CCRF-CEM leukemia, 3.28% (active); with MOLT-4 leukemia, -2.3% (active).
As to `Fc1cc2[nH]ncc2c2c3c(c(-c4cn[nH]c4C(F)(F)F)nc12)CCCC3`, the growth in the test with HCT-15 colon was 4.79% (active); with HT29 colon, 6.14% (active); in the test with SNB-75 CNS, -26.5% (active); in the test on SNB-19 CNS it was 8.83% (active); in the test on U251 CNS it was -0.282% (active); in the test on PC-3 prostate, 34.6%. Moreover, the growth in the test with SK-MEL-5 melanoma was -66.3% (active); in the test with UACC-62 melanoma, -4.44% (active); in the test on LOX IMVI melanoma, -50.6% (active); with SK-MEL-2 melanoma, -22.1% (active); in the test on EKVX NSCLC, 8.29% (active); with SN12C renal, 4.98% (active). Also, the growth is -7.31% (active) in the test on UO-31 renal; -8.31% (active) with TK-10 renal; 0.165% (active) in the test on ACHN renal; -7.15% (active) with CAKI-1 renal; -63.9% (active) with A498 renal; 1.34% (active) in the test on CCRF-CEM leukemia. Also, in the test on MOLT-4 leukemia, the growth was 10.9%.
Regarding `CC(O)Cc1c[nH]c(=O)[nH]c1=O` (stereo not drawn), the growth in the test on HCT-15 colon was 97.8%; in the test with HT29 colon, 114%; with SNB-75 CNS, 120%; with SNB-19 CNS, 108%; in the test with U251 CNS it was 95.9%; in the test on PC-3 prostate, 126%. Moreover, the growth with SK-MEL-5 melanoma is 109%; with UACC-62 melanoma it was 106%; in the test on LOX IMVI melanoma, 96.5%; with SK-MEL-2 melanoma it was 115%; in the test on EKVX NSCLC it was 106%; with SN12C renal it was 110%. Also, the growth in the test on UO-31 renal is 100%; in the test with TK-10 renal, 123%; with ACHN renal, 97.9%; in the test on CAKI-1 renal, 99.6%; in the test on A498 renal, 87.8%; in the test with CCRF-CEM leukemia it was 122%. Moreover, the growth in the test on MOLT-4 leukemia is 101%.
For the compound `COc1cc(/C=C2\C(=O)N(CCCOc3cc(O)c4c(=O)cc(-c5ccccc5)oc4c3)c3ccccc32)cc(OC)c1O`, the growth in the test with HCT-15 colon is 42.4%; with HT29 colon, -16.1% (active); in the test with SNB-75 CNS, 47.6%; with SNB-19 CNS, 80.6%; with U251 CNS it was 60.9%; in the test with PC-3 prostate it was 67%. Moreover, the growth in the test on SK-MEL-5 melanoma is 71.9%; in the test with UACC-62 melanoma, 46.8%; in the test with LOX IMVI melanoma it was 58.8%; in the test with SK-MEL-28 melanoma it was 90.9%; with SK-MEL-2 melanoma, 81.1%; in the test on SN12C renal, 91.3%. In addition, the growth in the test with UO-31 renal is 61.9%; in the test with ACHN renal it was 93.3%; in the test on CAKI-1 renal, 85.2%; in the test with A498 renal, 91.7%; with CCRF-CEM leukemia, 70.2%; in the test with MOLT-4 leukemia it was 64.7%.
